Assay outcomes as filed in PubChem.
V-ATPase pH – regulators of yeast V-ATPase proton transport. S. cerevisiae, pHLuorin cytosolic pH fluorescence. hit rate 0.37% among 350,000. response, % at 10 µM. AID 504577; in the data active = response mostly above about 7.3%, no sharp cut-off; inactive = mostly below about 5.4%; note: actives read high
Rtt109 Vps75 – C. albicans Rtt109 histone acetyltransferase inhibition | inhibition, % at 34.9 µM | purified Rtt109/Vps75, ThioGlo CoA-SH fluorescence, 4 h | hit rate 0.16% among 330,000;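 active = inhibition of at least 50% in every replicate; inconclusive = best replicate reaches 50% inhibition but some replicates fall short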
DAGLB inhibitor – diacylglycerol lipase beta (human) inhibition | inhibition, % at 5.17 µM | hit rate 0.059% among 340,000 | HEK293T DAGLB membrane lysate, EnzChek fluorogenic substrate; in the data active = inhibition above about 34%;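 note: 0% = enzyme with vehicle and 100% = wells lacking enzyme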
HDAC3 inhib – inhibitors of human histone deacetylase 3. O15379. recombinant HDAC3, fluorogenic peptide/trypsin coupled, fluorescence. inhibition, % at 8.3 µM. hit rate 0.15% among 320,000. AID 2718; in the data active = inhibition above about 26%, passing the limit was not always enough; inconclusive = no clear call, values can overlap the other calls
beta cell repl – induces beta-cell replication in MIN6 cells; hit rate 0.29% among 330,000; proliferation, % at 10 µM; MIN6 cells proliferation, ATPlite luminescence, 48 h; cells starved in 0.2% serum; 100% = growth in 10% serum;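 active = compounds whose signal lies at least 3.5 SD above the mean of all wells on their plate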;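 note: 0% = DMSO-treated cells in low-serum medium and 100% = 10% serum control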
* hit, by the source's call; ? = inconclusive; nt = no result given; + = active, no number. Rows were chosen to be rich in hits. Some 0.96% of all compounds tested hit in one or more screens of this group.

SMILES | V-ATPase pH | Rtt109 Vps75 | DAGLB inhibitor | HDAC3 inhib | beta cell repl
Cc1c2cc(O)c(=O)cc-2oc2cc(O)c(O)cc12 | 206* | -6 | 2 | -1 | -4
Cc1ccc(C(=O)Oc2cc(N)n(S(=O)(=O)c3ccc(C)cc3)n2)cc1 | 7 | 5 | 4 | 2 | -5
O=C(O)c1ccc(/C=N\Nc2ccc(S(=O)(=O)N3CCOCC3)cc2[N+](=O)[O-])cc1 | 0 | 28 | 2 | -7 | -2
Cc1cc(S(=O)(=O)c2ccc([N+](=O)[O-])cn2)ccc1Br | 8.7* | -5 | -3 | 2 | -4
COC(=O)c1cccc(Oc2cccc(Cl)n2)c1 | 2 | 54* | -4 | -1 | 0
COc1ccc(Cn2nnnc2CN2CCCCCC2)cc1 | 0 | -3 | -1 | 4 | 0
O=C(NC(=S)Nc1ccccc1CO)C1CCCCC1 | -1 | 3 | 2 | 6 | 3
COc1cccc(C(=O)NNC(=O)CCC(=O)O)c1 | -4 | 54* | -2 | nt | -3
CC(COS(N)(=O)=O)Cc1ccc(C(F)(F)F)cc1 (stereo not given) | 0 | -5 | -2 | 10 | -5
CN(C)S(=O)(=O)N1CCC(Oc2cccc(C(=O)NC3CCOC3)c2)CC1 (stereo not given) | 9 | 2 | 2 | -3 | -1
CC(C)(C)c1ccc(C(=O)Nn2cnnc2)cc1 | 4 | -1 | 0 | 4 | -1
COc1cccc(C(=O)Nc2ccc3c(c2)C(=O)c2ccccc2C3=O)c1 | 2 | 50* | 2 | -1 | -2
CS(=O)(=O)c1ccc(N)c(SSc2cc(S(C)(=O)=O)ccc2N)c1 | 2 | 182* | 4 | 11 | -7
Cn1cc([C@@H]2C[C@H]3CN(Cc4cccc(Cl)c4)C(=O)[C@]34CCCN24)c(-c2ccccc2)n1 | -4 | -4 | 1 | 0 | -1
Cc1ccc(S(=O)(=O)c2nc(-c3ccccc3)oc2N2CCC(C(N)=O)CC2)cc1 | -3 | 56* | -1 | -2 | -7
CCOc1ccc(NC(=O)C2CCCN(S(=O)(=O)c3ccc4c(c3)CCCN4C(C)=O)C2)cc1 (stereo not given) | 0 | 9 | -2 | 4 | -1
Cc1cc(C)n(-c2ncc(-c3ccccc3)nn2)n1 | 2 | -8 | -2 | 4 | 1
C=Cc1ccc(CSc2cc(C)nc3nc(C)nn23)cc1 | -3 | -7 | 0 | 31* | -2
Cc1ccc2c(c1)C(C)CC(C)(C)N2C(=O)NC1CCCCC1 (stereo not given) | 3 | 7 | 3 | 7 | 0
O=C(Nc1cccc2c1C(=O)NC2=O)c1ccccc1[N+](=O)[O-] | 3 | -5 | 0 | -4 | -2
Nc1nc(-c2ccco2)nn1C(=O)c1ccccc1 | -2 | -8 | 2 | 35* | -4
N#CC1=C(S)N(c2ccccc2)C(c2cccs2)NC1=O (stereo not given) | -4 | 109* | 0 | 2 | -3
Cn1c(=O)c2c(nc(NC3CCCCC3)n2CC(=O)C23CC4CC(CC(C4)C2)C3)n(C)c1=O | 7 | 57* | -3 | 2 | -3
COCCNC(=O)C(c1ccncc1)N(Cc1ccccc1)C(=O)Cn1nnc2ccccc21 (stereo not given) | -3 | -2 | 1 | 7 | 2
CCC(=O)N(c1nnc(SCC(=O)c2ccc[nH]2)s1)C1CC1 | 18* | 0 | -1 | 0 | -1
SMILES | V-ATPase pH | Rtt109 Vps75 | DAGLB inhibitor | HDAC3 inhib | beta cell repl
CCS(=O)(=O)N1Cc2ccccc2CC1C(=O)N(C)Cc1ccc(OC)c(F)c1 (stereo not given) | 15* | -6 | 2 | -13 | -1
O=S(=O)(c1cc(F)ccc1F)N1CCN(c2ncnc3ccccc23)CC1 | -2 | 2 | -3 | -2 | -6
N#CCC(=O)Nc1ccc(C(=O)OCC(=O)Nc2cc(-c3ccccc3)nn2-c2ccccc2)cc1 | nt | nt | -2 | nt | nt
COC(=O)C1=C(NC(=O)c2ccccc2C)CCS1 | 1 | 7 | -2 | 3 | 1
CC[n+]1c(/C=C/C=C/N(C(C)=O)c2ccccc2)sc2cc(OC)ccc21 | nt | nt | nt | 45* | nt
Cn1c(=O)c([N+](=O)[O-])c(Cl)c2ccccc21 | 32* | -10 | 1 | nt | nt
Cc1cccc(N2C(=O)C(Cl)=C(N3CCOCC3)C2=O)c1 | 3 | 113* | 0 | 1 | -3
CCOC(=O)C1CCN(C(=O)c2ccco2)CC1 | 3 | -6 | -1 | -1 | -1
CCOC(=O)C1CCN(C(=O)C2CC(=O)N(c3ccc4c(c3)OCCO4)C2)CC1 (stereo not given) | 4 | 3 | 1 | 1 | 6
COc1ccc(C(=O)NNC(=S)NC(=O)c2cc(-c3ccccc3)nc3ccccc23)cc1 | 3 | 18 | 10 | 3 | -3
CC[N+](CC)(CC)C/C=C/CN1CCCCC1 | -1 | -7 | -3 | -2 | -2
N=C(N)c1ccc(/C=C/c2ccc(C(=N)N)cc2O)cc1 | -7 | 3 | 0 | 50* | 2
O=S(=O)(Nc1ccccc1)N1CCCCC1 | -1 | -3 | -2 | nt | nt
CN1[C@@H]2CC[C@H]1CC(OC(=O)[C@H](CO)c1ccccc1)C2 (stereo not given in full) | -4 | -3 | -1 | -1 | 3
CC(C)(C)C1CCc2c(sc(NC(=O)CSc3nnc(-c4ccccc4)o3)c2C#N)C1 (stereo not given) | -8 | 56* | 0 | 4 | -5
CCN(CC)C(=O)C12CC3CC(CC(Cl)(C3)C1)C2 | 3 | 5 | -2 | 4 | 2
COc1ccc(OC)c(C2CC(=O)N3CN(c4ccccc4)CSC3=C2C#N)c1 (stereo not given) | -3 | 19 | 0 | 54* | -2
COc1ccc(NS(=O)(=O)c2ccc(C)cc2)c([N+](=O)[O-])c1 | -5 | -4 | 2 | 7 | -3
Cc1oc(-c2cc3c(cc2Cl)OCO3)nc1CN1CCCC(C(=O)N2CCOCC2)C1 (stereo not given) | 16* | 3 | 3 | 3 | -3
O=C(Nc1ccccc1F)c1ccc([N+](=O)[O-])s1 | 1 | 10 | 1 | 1 | -6
CCn1ncc(-c2cc(C(=O)O)no2)c1C | -2 | -2 | nt | 47* | -2
Cc1ccc(C(=O)N/C(=C/c2ccc(F)cc2)C(=O)NCc2ccncc2)cc1 | -6 | 5 | 1 | -12 | -4
Cn1c(=O)[nH]c(=O)c2c1nc(SCC(=O)O)n2CCc1ccccc1 | -2 | 2 | 3 | 37* | 0
Nc1nc(-c2ccc(Cl)cc2)nn1C(=O)c1cccnc1 | 20* | -3 | 1 | 1 | -3
COc1ccc(-c2nc(-c3cccs3)no2)cc1 | -2 | 52* | -9 | 2 | -4
CCCN(CC(=O)Nc1ccccc1C)C(=O)c1ccc(C2SCCS2)cc1 | -3 | -4 | -8 | 80* | 0
O=C1S/C(=C\c2ccc(O)c([N+](=O)[O-])c2)C(=O)N1Cc1cccc([N+](=O)[O-])c1 | -2 | -2 | nt | 0 | -5
O=C(O)COc1ccccc1O | -4 | 60* | -2 | -9 | -1
CSc1nc2ccc(NC(=O)C3=NN(c4ccccc4)C(=O)CC3)cc2s1 | -1 | 13 | -4 | 6 | -6
